From ChEMBL document CHEMBL1201862, “PubChem BioAssay data set” (2004)
The campaign covered roughly 400,000 compounds. About 2,100 (0.53%) were called active. Inconclusive results (about 14%) are left out. The rule behind the calls is not given here. The full list was thinned out, with actives kept by preference.

The compounds below were run against Ataxin-2 (Homo sapiens) (UniProt Q99700) (assay: qHTS for Inhibitors of ATXN expression.).
Ataxin-2 (Homo sapiens), sequence (Q99700 whole entry): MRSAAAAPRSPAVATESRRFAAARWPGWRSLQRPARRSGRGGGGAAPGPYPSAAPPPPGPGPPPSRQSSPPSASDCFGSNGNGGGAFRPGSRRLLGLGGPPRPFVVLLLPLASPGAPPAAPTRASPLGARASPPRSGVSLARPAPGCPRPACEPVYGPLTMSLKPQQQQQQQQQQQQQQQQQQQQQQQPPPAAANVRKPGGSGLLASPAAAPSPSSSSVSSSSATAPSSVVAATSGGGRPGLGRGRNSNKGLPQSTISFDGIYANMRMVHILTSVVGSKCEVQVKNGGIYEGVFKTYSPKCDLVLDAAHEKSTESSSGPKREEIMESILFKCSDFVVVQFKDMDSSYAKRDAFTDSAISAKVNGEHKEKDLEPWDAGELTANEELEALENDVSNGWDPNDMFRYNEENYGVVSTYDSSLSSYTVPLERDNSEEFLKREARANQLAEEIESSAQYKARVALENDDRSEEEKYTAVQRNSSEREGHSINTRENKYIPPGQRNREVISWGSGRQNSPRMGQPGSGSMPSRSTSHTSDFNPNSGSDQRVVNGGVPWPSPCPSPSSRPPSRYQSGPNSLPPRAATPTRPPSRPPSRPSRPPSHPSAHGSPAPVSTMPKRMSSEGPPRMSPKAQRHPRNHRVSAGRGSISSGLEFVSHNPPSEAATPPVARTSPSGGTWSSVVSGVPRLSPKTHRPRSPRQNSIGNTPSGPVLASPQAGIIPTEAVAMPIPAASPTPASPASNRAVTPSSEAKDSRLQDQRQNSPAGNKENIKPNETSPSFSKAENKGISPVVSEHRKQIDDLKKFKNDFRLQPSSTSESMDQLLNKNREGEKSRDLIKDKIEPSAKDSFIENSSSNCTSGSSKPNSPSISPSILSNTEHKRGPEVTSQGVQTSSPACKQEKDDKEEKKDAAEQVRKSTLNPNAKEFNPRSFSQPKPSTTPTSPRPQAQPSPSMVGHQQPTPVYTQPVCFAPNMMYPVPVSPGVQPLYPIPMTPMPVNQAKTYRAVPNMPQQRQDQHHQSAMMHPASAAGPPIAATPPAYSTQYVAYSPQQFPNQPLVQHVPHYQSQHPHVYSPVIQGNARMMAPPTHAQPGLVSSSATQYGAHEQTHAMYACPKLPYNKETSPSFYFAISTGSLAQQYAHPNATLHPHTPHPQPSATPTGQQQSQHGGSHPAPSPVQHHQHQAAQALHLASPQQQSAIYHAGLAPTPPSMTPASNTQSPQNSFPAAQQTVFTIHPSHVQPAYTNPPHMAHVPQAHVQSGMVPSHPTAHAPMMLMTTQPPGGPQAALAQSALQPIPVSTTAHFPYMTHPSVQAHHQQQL
Format: functional
With `Cc1c(Cl)cccc1NS(=O)(=O)c1cccc2nsnc12` the Potency was “inactive”.
`CNC(=O)c1cc2c(=O)n3cc(C)ccc3nc2n(C(C)C)c1=N` was tested, and the Potency was “inactive”.
In the case of `CCCCCCCCN1C(=O)[C@H](CC(=O)NCc2ccc(OC)c(OC)c2)C[C@@]2(C(=O)OC)CCCCC=C12`, the Potency is reported as 35.5 µM (active).
In the case of `COc1ccc([N+](=O)[O-])c(S(=O)(=O)c2ccc(Cl)cc2)n1`, the Potency is reported as 14.1 µM (active).
With `Nc1nnc(-c2cc3ccccc3oc2=O)s1` the Potency was “inactive”.
With `COC(=O)C1=CN(C)C=C(C(=O)OC)C1c1ccccc1Cl` the Potency was “inactive”.
With `CCCC(=O)Nc1ccc(C(=O)COC(=O)C2CC2C)cc1` (centres undefined) the Potency was “inactive”.
For `CC(C)C[C@H](NC(=O)c1[nH]cnc1C(=O)N1CCN(C(=O)OC(C)(C)C)CC1)C(=O)OCc1ccccc1`, the Potency was 35.5 µM (active).
In the case of `O=C(NNC(=O)c1cc(-c2ccc(Br)cc2)nc2ccccc12)c1csc(N2CCOCC2)n1`, the Potency is reported as “inactive”.
With `O=C1/C(=C/c2ccccc2Cl)SC(=S)N1CCCC(=O)N(CCO)c1ccccc1` the Potency was 31.6 µM (active).
For `CCOCCCn1c(=N)c(C(=O)NCC2CCCO2)cc2c(=O)n3cc(C)ccc3nc21` (centres undefined), the Potency was “inactive”.
For `Nc1nc(N)c2cc(CNc3ccc(Cl)c(Cl)c3)ccc2n1`, the Potency was 11.2 µM (active).
With `CCN(CC)c1ccc2cc(C(=O)c3cccs3)c(=O)oc2c1` the Potency was “inactive”.
`CN(C)c1ccc(/C=C/C(=O)c2ccc3c(c2)OCO3)cc1` was tested, and the Potency was “inactive”.
For `CCN(C(=O)COC(=O)c1cccc(S(=O)(=O)N(C)C)c1)c1c(N)n(Cc2ccccc2)c(=O)[nH]c1=O`, the Potency was “inactive”.
With `CNc1nc(N)c([N+](=O)[O-])c(NCC2CCCO2)n1` (centres undefined) the Potency was “inactive”.
With `O=C(CCl)N1c2ccccc2Sc2c1ccc1ccccc21` the Potency was 26.7 µM (active).
`CN(C)S(=O)(=O)c1ccc(-c2csc(N/N=C/c3ccc(O)cc3)n2)cc1` was tested, and the Potency was 20 µM (active).
`COc1ccc(C2c3ccc4ccccc4c3Oc3ncn(CCCO)c(=N)c32)cc1` (centres undefined) was tested, and the Potency was 35.5 µM (active).
`Cn1nc([N+](=O)[O-])nc1Sc1cccc2cccnc12` was tested, and the Potency was 7.94 µM (active).
For `O=C(/C=C/c1ccc([N+](=O)[O-])cc1)c1ccccc(=O)c1O`, the Potency was 13.4 µM (active).
In the case of `Cc1ccc(-c2nnc(Nc3cccc(O)c3)c3ccccc23)cc1S(=O)(=O)NCC1CCCO1` (centres undefined), the Potency is reported as 39.8 µM (active).
With `Cc1ccc(/C=C2\SC(=S)N(CCC(=O)NNC(=O)c3ccncc3)C2=O)cc1` the Potency was “inactive”.
With `CCc1cccc(NC(=O)CCS(=O)(=O)c2ccc(Br)cc2)c1` the Potency was “inactive”.
In the case of `C=CC[C@@H](CC(=O)N(CCO)Cc1ccccc1)C(=O)N[C@H](COC(=O)[C@@H](CC=C)CC(=O)OC(C)(C)C)c1ccccc1`, the Potency is reported as 31.6 µM (active).
For `O=C(Cc1cc(=O)oc2cc(O)ccc12)NCC1CCC(C(=O)O)CC1` (centres undefined), the Potency was “inactive”.
In the case of `COc1ccccc1NC(=O)c1sc2nc(Cc3ccccc3)cc(C(F)(F)F)c2c1N`, the Potency is reported as “inactive”.
For `CC(C)(C)CC(C)(C)NCC(O)COCCOc1ccc(Br)cc1` (centres undefined), the Potency was 39.8 µM (active).
`Cc1nc(C)c(C(=O)OCC(=O)Nc2ccccc2)s1` was tested, and the Potency was “inactive”.
For `COc1ccc(-c2cc(C(F)(F)F)nc(SCC(=O)Nc3ccc(C(C)=O)cc3)n2)cc1`, the Potency was 31.6 µM (active).
For `COCCNc1c2c(c(C#N)c3nc4ccccc4n13)CCCC2`, the Potency was “inactive”.
With `CCN(CC)c1ccc2cc(-c3nc(-c4ccc(OC)cc4)cs3)c(=O)oc2c1` the Potency was “inactive”.
In the case of `O=C1c2[nH]nc(-c3ccc(F)cc3)c2C(c2ccccc2F)N1c1ccccc1` (centres undefined), the Potency is reported as 22.4 µM (active).
In the case of `COC(=O)c1ccc(NCc2cc(O)ccc2O)cc1O`, the Potency is reported as 39.8 µM (active).
With `O=C(O)c1cc(-c2ccc(/C=C3/SC(=S)N(Cc4ccccc4)C3=O)o2)ccc1Cl` the Potency was “inactive”.
In the case of `COc1ccc(NC(=O)c2ccc(S(=O)(=O)C(F)F)cc2)c(OC)c1`, the Potency is reported as “inactive”.
`Fc1ccc(-c2nc3cnccn3c2NC2CCCC2)cc1` was tested, and the Potency was “inactive”.
`Cc1cccc(OCC(=O)Nc2ccc3nc(Nc4cccc(Cl)c4)cc(C)c3c2)c1` was tested, and the Potency was “inactive”.
In the case of `N#CC12COC3(CCCCC3C1(C#N)C#N)OC2=N` (centres undefined), the Potency is reported as “inactive”.
In the case of `CC(C)(C)OC(=O)NCCc1nnc(S(=O)(=O)Cc2ccc(Cl)cc2Cl)o1`, the Potency is reported as 17.8 µM (active).
For `CNC(=O)/C(C#N)=C/c1c(N2CCN(c3ccc(OC)cc3)CC2)nc2c(C)cccn2c1=O`, the Potency was “inactive”.
With `CCc1nc2ccc(C(=O)Nc3cccc(OC)c3)cn2c1N(CCC(C)C)CCN(C)C` the Potency was 14.1 µM (active).
In the case of `COC(=O)[C@@]1(Cc2ccc(F)cc2)[C@H]2c3cc(C(=O)N(C)C)n(Cc4ccc(C)o4)c3C[C@H]2CN1C(=O)c1ccccc1`, the Potency is reported as 35.5 µM (active).
In the case of `COc1ccc(CCN(C(=O)/C=C/C(=O)O)C2CC(=O)N(c3ccccc3)C2=O)cc1` (centres undefined), the Potency is reported as “inactive”.
In the case of `O=C(CC(=O)N/N=C/c1ccc(C(=O)O)cc1)NCCc1ccccc1`, the Potency is reported as “inactive”.
In the case of `CCN(CC)S(=O)(=O)c1cccc(-c2nnc(SCC(N)=O)n2C)c1`, the Potency is reported as “inactive”.
For `CC(=O)Cc1cc(O)c2ccccc2c1OC(=O)c1ccccc1`, the Potency was “inactive”.
`CC(=O)c1ccc(N2C(=O)[C@@H]3[C@H](C2=O)[C@H]2c4ccccc4C=NN2[C@@H]3C(C)=O)cc1` was tested, and the Potency was “inactive”.
In the case of `CN(C)CCCNC(=O)c1cc2sc3ccccc3c2s1`, the Potency is reported as “inactive”.
